# Reference: PubChem BioAssay AID588591 (National Center for Advancing Translational Sciences (NCATS), 2011)
# Screen size: about 390,000 compounds; about 4,700 (1.2%) were called active. Inconclusive results (about 4%) are left out. The list comes from a sample in which actives are over-represented; it also holds similar structures and randomly drawn compounds. Values without a mark were called inactive. Calls come from the whole dose curve; as a rule, active = well fitted inhibition curve with a large enough effect; inconclusive = small, poorly fitted or top-dose-only effect, or another doubt; inactive = no such curve, though single readings can be large or run the other way.
# Molecular target: DNA polymerase eta (Homo sapiens) (UniProt Q9Y253)
# Sequence (Q9Y253 whole entry, looked up): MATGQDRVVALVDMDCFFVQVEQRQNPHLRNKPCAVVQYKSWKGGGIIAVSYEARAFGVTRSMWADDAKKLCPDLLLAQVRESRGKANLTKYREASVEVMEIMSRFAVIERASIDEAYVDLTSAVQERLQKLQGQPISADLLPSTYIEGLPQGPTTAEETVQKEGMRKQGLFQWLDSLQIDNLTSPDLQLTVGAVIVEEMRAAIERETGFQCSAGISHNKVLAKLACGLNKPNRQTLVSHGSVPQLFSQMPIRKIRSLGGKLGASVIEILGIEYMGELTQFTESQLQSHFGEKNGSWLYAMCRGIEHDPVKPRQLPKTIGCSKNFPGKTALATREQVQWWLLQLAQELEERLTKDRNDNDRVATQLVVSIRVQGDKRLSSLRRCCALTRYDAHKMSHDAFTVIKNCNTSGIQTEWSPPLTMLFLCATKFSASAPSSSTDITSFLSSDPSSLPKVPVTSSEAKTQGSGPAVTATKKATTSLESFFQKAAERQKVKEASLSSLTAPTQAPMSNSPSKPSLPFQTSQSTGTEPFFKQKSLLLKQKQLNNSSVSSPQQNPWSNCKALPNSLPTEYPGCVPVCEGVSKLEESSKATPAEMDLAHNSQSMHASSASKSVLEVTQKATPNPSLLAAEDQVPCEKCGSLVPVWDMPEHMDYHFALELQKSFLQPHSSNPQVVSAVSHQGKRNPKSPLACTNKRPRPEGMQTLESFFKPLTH
# Assay: qHTS for Inhibitors of Polymerase Eta
# Conditions: recombinant Pol eta, fluorescent DNA replication assay; series mostly up to 114 µM; activity change, negative = inhibition: at the top concentration
# Procedure, shortened: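 Pol eta at 10 nM preincubated with compounds 15 min at room temperature; reaction started with fluorescent substrate (50 nM final) and read kinetically at 0 and 10 min.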
# % is set by controls: 0 for no effect and ±100 for the full control effect; potency is the fitted concentration of half-maximal effect.
Compound,"activity change, negative = inhibition",Potency
CCOC(=O)c1ccc(-c2ccc(/C=C(\C#N)C(=O)Nc3ccc(C)cc3)o2)cc1,-6.58%,–
C=CCn1c(=O)c(C(=O)NCc2ccc3c(c2)OCO3)c(O)c2ccccc21,-4.62%,–
O=C(NCC12CC3CC(CC(C3)C1)C2)c1cc2nc(-c3ccccc3)cc(C(F)(F)F)n2n1,0.579%,–
Cc1ccc(-c2cc(C(=O)NN)n[nH]2)o1,0.265%,–
CCOc1ccccc1N(CC)C(=O)c1cc2ccc3cccnc3c2[nH]1,-2.25%,–
Cc1sc(C2C(C#N)=C(N)N(c3cccc(Cl)c3)C3=C2C(=O)CCC3)cc1CN1CCOCC1 (configuration not stated),-8.01%,–
COc1cc(/C=C2/C(=O)NN(c3ccc(F)cc3)C2=O)cc([N+](=O)[O-])c1O,–,44.7 µM (active)
Cc1ccc2nc(COc3ccc(NC(=O)COc4ccccc4F)cc3)cc(=O)n2c1,-15.3%,–
Cc1ccc(OCCSc2nc(-c3cccs3)nc3cc(=O)[nH]n23)cc1Cl,–,79.4 µM (active)
CC(=O)c1nn(-c2ccc(OC(F)(F)F)cc2)nc1Nc1ccccc1,-12.7%,–
COc1ccc(OCc2n[nH]c(=S)n2N)cc1,-0.0483%,–
O=C(CN1CCN(c2ncc(C(F)(F)F)cc2Cl)CC1)Nc1ccc2c(c1)OCO2,-22.3%,–
N#Cc1ccccc1CN1C(=O)S/C(=C/c2cccn2-c2cccc(C(=O)O)c2)C1=O,–,3.16 µM (active)
Cc1cc(C)c2nc(-c3ccco3)cc(C(=O)O)c2c1,–,22.4 µM (active)
COc1ccccc1C(=O)N/C(=C/c1ccco1)C(=O)Nc1ccc(C(=O)O)cc1,–,17.8 µM (active)
Cc1nnc(SCC(=O)NCc2cccs2)[nH]c1=O,-2.58%,–
O=C1/C(=C/c2cccs2)SC(=S)N1C1CCS(=O)(=O)C1 (configuration not stated),-23.4%,–
COc1ccc2c(c1)c(=O)c(C(=O)c1ccccc1)cn2CC(=O)Nc1ccc2c(c1)OCCO2,-15.9%,–
COc1ccccc1CNCc1ccc(C(=O)O)s1,-19.3%,–
CCSc1nnc(NC(=O)c2cc(=O)c3cc(C)c(C)cc3o2)s1,-14.5%,–
CC(=O)c1ccc(NC(=O)CSc2nnc(NC(=O)Nc3ccccc3)s2)cc1,-10.6%,–
CSc1cccc(NC(=O)CN2C(=O)CCc3cc(S(=O)(=O)N4CCCCC4)ccc32)c1,-5.6%,–

Compound,"activity change, negative = inhibition",Potency
CCOC(=O)C1CCCN(C(=O)c2ccc(CS(=O)(=O)c3ccc(Br)cc3)o2)C1 (configuration not stated),-7.23%,–
CC(=O)c1ccc(NS(=O)(=O)c2ccc(-c3cc(C)no3)s2)cc1,7.23%,–
O=C1OC(C(=O)Nc2cccc(Br)c2)Cc2ccccc21 (configuration not stated),-1.35%,–
Cc1cccc(OCCSc2nc3ccccc3n2CC(=O)N2CCCCC2)c1C,-22.7%,–
O=C(NCc1ccc(F)cc1)c1ccc2nc(N3CCCCC3)sc2c1,-9.35%,–
CCOc1cccc(CNC(=O)c2ccc(N3CCCC3)c(NC(=O)Nc3ccccc3CC)c2)c1,-10.1%,–
O=C(c1ccc(O)cc1)c1ccc(C(=O)O)c(C(=O)O)c1,–,39.8 µM (active)
C#CCOCCOCCOCCNc1nc(N2CCN(C(=O)[C@H](CCC(=O)O)n3cc(C(N)CO)nn3)CC2)nc(N2CCN(C(=O)[C@H](Cc3ccc(O)cc3)n3cc(C(N)[C@H](C)CC)nn3)CC2)n1 (some centres not stated),1.96%,–
COc1ccc(CCNS(=O)(=O)c2cc(-c3cc(C)no3)ccc2C)cc1OC,-9.95%,–
Cc1c(OC(C)C(=O)N[C@@H](Cc2ccccc2)C(=O)O)ccc2c3c(c(=O)oc12)CCCC3 (some centres not stated),-15.3%,–
CCOC(=O)c1ccc(NC(=O)C2CCN(S(=O)(=O)c3ccc4c(c3)CCCC(=O)N4)CC2)cc1,-18.7%,–
Cc1ccccc1NC(=O)Cn1c(=O)n(CC2CCC(C(=O)NCCc3ccccc3)CC2)c(=O)c2ccccc21 (configuration not stated),-0.383%,–
CN(Cc1ccco1)S(=O)(=O)c1nnc(NC(=O)c2ccccc2)s1,-18.2%,–
O=C(O)CCc1cccnc1,-2.96%,–
COc1cc(OC)cc(C(=O)Nc2nnc(SCC(=O)NCC3CCCO3)s2)c1 (configuration not stated),-19.7%,–
COc1ccc(-c2cc(NCc3ccc(F)cc3)n3cnnc3n2)cc1,-10.6%,–
Cc1ccccc1-c1nc2cc(NC(=O)c3cccc(OCCC(C)C)c3)ccc2o1,-14.7%,–
CCOC(=O)C1=C(c2ccccc2)Nc2ncnn2C1c1ccc(Cl)cc1 (configuration not stated),-18.3%,–
O=C(Cc1ccc(S(=O)(=O)N2CCCC2)s1)NC1CCCCCC1,–,14.1 µM (active)
N#Cc1ccc(-c2cccs2)nc1SCc1ccc(Br)cc1,-21.6%,–
CC1(c2ccccc2Cl)NC(=O)N(CC(=O)NC(=O)NCc2ccco2)C1=O (configuration not stated),-4.59%,–
COCCNC(=O)Nc1ccc2nc(-c3ccco3)c(-c3ccco3)nc2c1,–,2.82 µM (active)

Compound,"activity change, negative = inhibition",Potency
CCc1ccc2nc3sc(C(=O)Nc4nnc(CC)s4)c(N)c3cc2c1,–,50.1 µM (active)
COc1ccc(CCNc2nc3c(-c4cccc(F)c4)nnn3c3ccccc23)cc1OC,-6.17%,–
COc1ccc(S(=O)(=O)c2c(Nc3ccc(C)cc3)sc(C(=O)c3ccc(C)cc3)c2N)cc1,-1.29%,–
CCCn1c2ccccc2c2cnn(CC(=O)N(C)c3ccccc3CC)c(=O)c21,-7.33%,–
Cc1cccc2nc(-c3ccc(Cl)s3)c(Nc3ccc4c(c3)OCCO4)n12,–,inactive
CCOc1ccc(NC(=O)C(C)N2C(=O)c3ccccc3C2=O)cc1 (configuration not stated),-1.82%,–
C=CCC1(C#N)C(=S)NC(C)=C(C(=O)OCC)C1c1ccccc1 (configuration not stated),-9.51%,–
Cc1ccnc(NC(=O)CCC(=O)N(CC(=O)NCCc2ccccc2)Cc2cccs2)c1,-9.54%,–
COC(=O)c1sccc1S(=O)(=O)N(CC(=O)Nc1ccc(C)c(F)c1)c1ccc(C)c(C)c1,-16.4%,–
O=C(c1ccc(CS(=O)Cc2ccccc2Cl)o1)N1CCN(c2ccccc2)CC1 (configuration not stated),-11%,–
CCOc1ccc(NC(=O)c2ccc(CSc3nnnn3C)cc2)cc1,-16.2%,–
COC(=O)c1cccc(NC(=O)CSc2nc(C)cc(=O)[nH]2)c1,–,20 µM (active)
COc1cccc2c1C(=O)c1c(O)c3c(c(O)c1C2=O)CC(O)(C(C)=NNC(=O)c1ccc(Cl)c(Cl)c1)CC3OC1CC(N)C(O)C(C)O1 (configuration not stated),–,12.6 µM (active)
Cc1cc(C)c(C(=O)CSc2nc(C)cc(=O)[nH]2)c(C)c1,-11.5%,–
O=c1[nH]n2c(=O)c3c([nH]c2c1N=Nc1ccccc1)CCC3,–,31.6 µM (active)
Cc1cccc(N2CCN(c3ccc(C(N)=O)cc3[N+](=O)[O-])CC2)c1C,-7.46%,–
COc1ccccc1-n1c(C)nc2cc(C(=O)NCc3ccc4c(c3)OCO4)ccc21,-18.8%,–
COc1ccc(CNC(=O)c2cc3c(s2)-c2ccccc2OC3)cc1,-11.9%,–
O=C(CSc1nc(-c2cccc(F)c2)[nH]c1-c1ccccc1)Nc1ccc2c(c1)OCO2,-6.06%,–
CC1CN(C(=O)N2CCC(C(=O)NCc3cccs3)CC2)c2ccccc2O1 (configuration not stated),-18.7%,–
Cc1cc(C)cc(NC(=O)Cc2csc(C)n2)c1,-1.34%,–
Cc1csc2nc(COC(=O)c3ccccc3NC(=O)c3ccccc3Cl)cc(=O)n12,-7.27%,–

Compound,"activity change, negative = inhibition",Potency
CCOC(=O)c1cc2c(=O)n3ccccc3nc2n(CCCOC)c1=NC(=O)C(C)(C)Oc1ccc(Cl)cc1,-19.7%,–
COc1ccccc1Cc1nc2ccccc2nc1SCC(=O)N1CCCc2ccccc21,6.87%,–
O=C(CCS(=O)(=O)c1ccc(Br)cc1)NCCc1ccc(Cl)cc1,–,20 µM (active)
NS(=O)(=O)c1ccc2nc(NC(=O)COc3ccccc3)sc2c1,5.57%,–
CC(=O)N1CCc2cc(S(=O)(=O)NC(Cc3ccccc3)C(=O)NCc3ccc(C)cc3)ccc21 (configuration not stated),-6.24%,–
CCOc1ccccc1CNCc1c(C(=O)O)c(C)n(Cc2ccc(C)cc2)c1C,-12.1%,–
O=C(O)c1ccc(NN=CC2=C(N3CCOCC3)/C(=C/c3ccccc3)CC2)cc1,–,39.8 µM (active)
CCOc1ccc(-c2cc3nc(C4CCN(C(=O)OC(C)(C)C)CC4)c(C(=O)Nc4cccc(CC)c4)cn3n2)cc1,-17.4%,–
Cc1ccc(C(=O)c2ccc(N3CCN(C)CC3)c([N+](=O)[O-])c2)cc1,-11.6%,–
Cn1c(=O)c2c(SCC(=O)N3CCc4ccccc43)nc(-c3ccc(Cl)cc3)nc2n(C)c1=O,-13.8%,–
O=C(O)/C(=C/c1c(C(=O)O)[nH]c2cc(Cl)cc(Cl)c12)c1ccccc1,1.06% [at 57.1 µM],–
O=C(O)c1ccc(NS(=O)(=O)c2ccc3c(c2)C(=O)c2cc(S(=O)(=O)Nc4ccc(C(=O)O)cc4)ccc2-3)cc1,–,39.8 µM (active)
CC(=O)c1cc(C#N)c(SCC(=O)Nc2nccs2)nc1C,-3.13%,–
COC(=O)c1ccc(NC(=O)CSc2n[nH]c(-c3ccccc3)n2)cc1,-21%,–
c1ccc(CSc2nnc(-c3ccco3)c(-c3ccco3)n2)cc1,–,22.4 µM (active)
Cc1nn(-c2ccc(F)cc2)c(-n2cccc2)c1C(=O)N1CCN(c2ccccc2)CC1,-19.6%,–
CC1(OC(=O)C2CCCC2)C(=O)C=C2C=C(c3ccc(C#N)cc3)OC=C2C1=O (configuration not stated),–,20 µM (active)
CCOc1cc(-c2nnc(SCC(=O)NC3CCCCC3)nc2-c2ccc(OC)c(OCC)c2)ccc1OC,-16.8%,–
COCCn1c(CCC(=O)Nc2cc(C)ccc2C)nc2cccnc21,-13.2%,–
Cc1ccccc1Nc1nn2c(=O)c3ccc(C(=O)NCCc4ccc(Cl)cc4)cc3nc2s1,3.84%,–
COCCCNc1nc2c(-c3cccc(C)c3)nnn2c2ccc(Cl)cc12,–,25.1 µM (active)
